SMILES strings stand for the structures. Records with an inconclusive call do not appear. Values without a mark were called inactive.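 How the source made its calls: active means cell viability at or below a set limit in both duplicate runs, the limit being the all-compound median minus 4 SD (cut at about 23% in these data, passing the limit was not always enough); inconclusive means no clear call, values can overlap the other calls; inactive means the rest.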

The assay can be described thus: viability of HCT116 without oncogenic beta-catenin – human colon tumor cells, pilot screen (AID 823).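 Further: 0% = wells killed by 20 µM Hyamine and 100% = untreated DMSO cell wells.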 To be noted: HCT116 beta-catenin knockout viability, CellTiter-Glo, 60 h; at 10 µM; hits give low values.
A word on the viability: it is a read-out of living cells in per cent, often relative to untreated cells. For `Cc1c(/C=N/n2cnnc2)c2ccccc2n1C`, the viability was 98.7%.

For `Cn1c(C(=O)N2CCC(C(=O)N3CCOCC3)CC2)cc2sccc21`, the viability is 98.7%.

For the molecule `CCN1CCN(CC(=O)Nc2cccc(C)c2C)C(=O)C1=O`, the viability is 99%.

For the molecule `CCOC(=O)N1CCN(CC(=O)Nc2cc3c(cc2C(C)=O)OCO3)CC1`, the viability was 94.2%.

On to `Cc1c(C#N)c2ncn(Cc3ccccc3)c(=O)c2n1-c1ccccc1`, for which the viability is 81.1%.

In the case of `C=C(C)Cn1c(C2CC(=O)N(Cc3ccccc3)C2)nc2ccccc21` (configuration not stated), the viability was 97.1%.

As to `COc1ccc(OC)c(NC(=O)COC(=O)c2ccc(S(=O)(=O)N3CCOCC3)cc2)c1`, the viability was 94.5%.

For `OC(COc1cccc2ccccc12)CN1CCN(c2ccccn2)CC1` (configuration not stated), the viability is 84.9%.

Regarding `Cc1nnc(SCC(=O)NC(C)c2ccccc2)[nH]c1=O` (configuration not stated), the viability is 101%.

With `CCOC(=O)c1sc(N)nc1-c1ccccc1`, the viability is 101%.

As to `CCP(=O)(c1ccccc1)C(C)(C)O` (configuration not stated), the viability was 104%.

Regarding `Cc1nn(C)c(C)c1NS(=O)(=O)c1ccccc1`, the viability was 98%.

As to `CC(C)c1nnc(NC(=O)c2ccc(S(=O)(=O)N3CCOCC3)cc2)s1`, the viability was 104%.

In the case of `CCCSC1=N/C(=C\c2ccsc2)C(=O)S1`, the viability was 95.1%.

On to `c1ccc2c(c1)CCCN2c1nc2ccccc2n2cnnc12`, for which the viability is 91.2%.

With `Cn1c(C(=O)NCCN2CCc3ccccc3C2)cc2c(=O)n(C)c3ccccc3c21`, the viability was 70.4%.

As to `O=C(NCc1cccnc1)c1ccc(CS(=O)(=O)c2ccc(Br)cc2)o1`, the viability was 95.3%.
